TDP1 cell noCPT = qHTS for Inhibitors of human tyrosyl-DNA phosphodiesterase 1 (TDP1): qHTS in cells in absence of CPT; DT40 Tdp1-/- hTDP1 cells, no CPT, ATP luminescence, 48 h; Potency, µM (highest dose often 46.2 µM), usual class: inhibitors; actives 15% (n = 420,000); further: nearly all actives have a fitted effect of over 55% in size
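Stably hTDP1-transfected Tdp1-null chicken DT40 cells were treated with library compounds minus camptothecin and grown for at least 48 hr at 37 °C, after which cellular ATP was quantified by luminescence.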
IL-1B inflam inh = inflammasome signaling inhibition, IL-1 beta readout; activity change, % at 57.5 µM; AID 743279; actives 4.7% (n = 360,000); THP-1 LPS/ATP IL-1B secretion, AlphaLISA, 16 h; stronger effect = lower value; in the data active means activity change below about -50%; inconclusive means mostly about -30% to -49%
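THP-1 cells pretreated 1 hr with compounds (up to 57.5 uM final), then stimulated with LPS (250 ng/mL final) plus ATP (1.25 mM final); secreted IL-1B measured by AlphaLISA after 16 hr, decreased signal indicating inhibition.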
DT40 TDP1 CPT = DT40-hTDP1 cell growth loss with CPT; actives 12% (n = 420,000); chicken DT40 Tdp1-/-;hTDP1 cells + 20 nM CPT, ATP luminescence, 48 h; Potency, µM (titrated, usually from 46.2 µM), actives largely listed as inhibitors; further: nearly all actives have a fitted effect of over 55% in size
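Chicken DT40 Tdp1-/- cells stably complemented with human TDP1 were seeded at 400 cells/well in medium containing 20 nM camptothecin, exposed to pin-transferred compounds, and grown at 37 °C for at least 48 hr. Viability was read as ATP luminescence.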
HepG2 tox = counter-screen for TGF-b inhibitors: cytotoxicity in HepG2 cells; HepG2 CAGA-GFP viability, ATP luminescence, 18 h; Potency, µM (doses to about 46.1 µM), actives largely listed as cytotoxic; actives 0.76% (n = 410,000)
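CellTiter-Glo luminescence gave cytotoxicity after 18 hours at 37 degrees C. The cells were HepG2 CAGA-GFP in 1% FBS DMEM, stimulated with 500 pg/mL TGF-beta after compound addition. %Activity was normalised to no-cell wells (complete cell-killing) and DMSO (no toxicity), and curves were fitted and classified.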
TGFb inhibitor = TGF-b pathway inhibition; HepG2 CAGA-GFP TGF-b/SMAD3 reporter, GFP fluorescence, 18 h; TGF-beta stimulated, 500 pg/mL final; Potency, µM (titrated, usually from 46.1 µM), most hits filed as inhibitors; actives 1.2% (n = 410,000); further: nearly all actives have a fitted effect of over 65% in size
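HEPG2 CAGA-GFP, 1000 cells/well; 2 h settle, 37 C; cpd via pin tool; TGF-b 500 pg/mL final; 18 h, 37 C; GFP imaging ex488/em500-530; %Activity normalised to -TGF-b and +DMSO controls; CRC fit, curve class.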
TDP1 block = TDP1 (human) enzyme inhibition; Q9NUW8; recombinant TDP1, AlphaScreen DNA substrate cleavage; AID 485290; actives 0.28% (n = 350,000); Potency, µM (series often up to 130 µM), most hits filed as inhibitors; further: nearly all actives have a fitted effect of over 40% in size
Target sequence (Q9NUW8 whole entry, looked up): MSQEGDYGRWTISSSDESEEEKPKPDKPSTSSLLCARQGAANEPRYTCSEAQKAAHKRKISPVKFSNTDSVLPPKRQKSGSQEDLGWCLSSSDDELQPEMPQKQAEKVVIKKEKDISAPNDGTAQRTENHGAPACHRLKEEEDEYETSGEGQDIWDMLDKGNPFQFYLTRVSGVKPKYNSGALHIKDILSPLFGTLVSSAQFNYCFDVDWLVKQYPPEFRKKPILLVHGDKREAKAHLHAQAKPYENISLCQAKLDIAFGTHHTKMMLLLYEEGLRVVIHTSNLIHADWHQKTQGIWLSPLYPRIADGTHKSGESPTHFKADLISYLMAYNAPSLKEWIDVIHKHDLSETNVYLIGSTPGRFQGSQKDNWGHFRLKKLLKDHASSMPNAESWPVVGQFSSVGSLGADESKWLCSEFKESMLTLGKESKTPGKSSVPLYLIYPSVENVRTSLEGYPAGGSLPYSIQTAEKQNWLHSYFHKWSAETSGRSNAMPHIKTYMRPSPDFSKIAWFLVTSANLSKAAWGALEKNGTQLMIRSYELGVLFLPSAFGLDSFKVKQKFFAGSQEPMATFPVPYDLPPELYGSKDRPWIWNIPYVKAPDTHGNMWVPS
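Steps: enzyme plus compound, 15 min RT; add biotin/phosphotyrosine-FITC oligonucleotide (15 nM final), react 5 min; add donor/acceptor beads (10 ug/ml final), 10 min; read AlphaScreen. Tdp1 at 1 nM final.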
Numbers stand for hits; - = inactive; ? = inconclusive; . = no result shown; [ ] = another dose, or the depositor's remark. Hits are enriched below; roughly 19% of the tested compounds scored in any of these assays. Unless noted, the call rests on the fitted dose curve; in most records, active means well fitted curve in the direction sought with a large enough effect; inconclusive means small, poorly fitted or top-dose-only effect, or another doubt; inactive means no such curve, though single readings can be large; an effect the other way counts as inactive or inconclusive.

SMILES | TDP1 cell noCPT | IL-1B inflam inh | DT40 TDP1 CPT | HepG2 tox | TGFb inhibitor | TDP1 block
COc1ccc(S(=O)(=O)NCc2ccccn2)cc1NC(=O)c1ccc(Cl)cc1 | 16.4µM | - | ? | - | - | -
C=C[C@@H]1[C@@H](C)[C@H](C)C(=O)C([C@H](O)C(C)C)[C@@H]1C (stereo partly drawn) | . | . | . | - | - | -
CCOc1ccccc1NC(=O)Cn1c(=O)n(CCC(C)C)c(=O)c2cccnc21 | - | . | - | - | - | -
CCC(=O)N1CCc2cc(Br)cc(S(=O)(=O)N3CCCCC3CC)c21 (stereo not drawn) | 20.6µM | - | ? | - | - | -
Cc1cccc(NC(=O)CSc2nc(C)c(CC(=O)c3ccc(Br)cc3)c(C)c2C#N)c1C | 15µM | - | 13µM | - | ? | -
COc1ccc2c(CNCCc3ccc(SC)cc3)c(C(=O)O)n(Cc3ccc(F)cc3)c2c1 | 12µM | . | 16µM | - | ? | -
Cc1ccc(S(=O)(=O)c2cn(CC(=O)Nc3ccccc3C)c3cc4c(cc3c2=O)OCO4)cc1 | - | . | - | - | - | -
CC(NC(=O)c1ccco1)c1nc(-c2ccc(Cl)cc2)no1 (stereo not drawn) | 21µM | - | ? | - | - | -
COc1ccc(NC(=S)N2CCN(S(=O)(=O)c3ccccc3)CC2)cc1OC | - | - | - | - | - | -
COc1ccc(-c2cc3ccc(O)c(CN4CCCCC4C)c3oc2=O)cc1OC (stereo not drawn) | - | . | ? | - | - | -
COc1cc(=O)n2c(c1C(=O)NCc1ccco1)CCN(Cc1ccc3ccccc3c1)CC2 | - | . | - | . | . | .
CCc1ccccc1Nc1nc2ccccc2c2nncn12 | ? | . | ? | - | - | -
CC(=O)Nc1ccc(NC(=O)c2nc(SCc3ccccc3C)ncc2Cl)cc1 | - | . | - | - | - | -
O=C(c1ccc2c(c1)N(Cc1ccc(F)cc1)C(=O)c1ccccc1S2(=O)=O)N1CCN(Cc2ccccc2)CC1 | 8.2µM | . | 12µM | - | 3.5µM | -
Cc1nn(CCC(=O)NCc2ccc(OC(C)C)cc2)c(=O)c2nn(-c3ccccc3)c(C)c12 | - | ? | - | - | - | -
COc1ccc2c(c1)NC(c1ccc(N(C)C)cc1)c1cccn1-2 (stereo not drawn) | 15µM | - | ? | - | - | -
O=C(NCc1ccco1)Nc1ccc2nsnc2c1 | 15µM | -75 | 18µM | - | ? | -
Cc1ccc(CN2CCN(/N=C/C=C/c3ccccc3[N+](=O)[O-])CC2)cc1 | 21µM | -89 | 16µM | - | ? | -
Cc1ccc(NC(=O)CCn2nc(C)c(S(=O)(=O)N3CCCCC3)c2C)cc1Cl | 16.4µM | . | ? | - | ? | -
CN1CCN(CCOC2Cc3ccccc3Sc3ccc(Cl)cc32)CC1 (stereo not drawn) | 21µM | -71 | ? | - | ? | -
Cc1cc(C)n(-c2ccc(C(=O)N3CCN(S(=O)(=O)c4cccc(Br)c4)CC3)cc2)n1 | 21µM | - | 21µM | - | ? | .
Cc1ccccc1NC1=C(Cl)C(=O)N(C2CCCCC2)C1=O | ? | -93 | ? | - | - | -
CCOc1ccc(NC(=O)N(Cc2cn(CC)c3ccccc23)C2CCCCCC2)cc1 | 21µM | . | 9.2µM | - | ? | -
O=C(CN1C(=O)c2cccc3cccc1c23)N1CCN(Cc2ccc3c(c2)OCO3)CC1 | 21µM | - | ? | - | ? | -
FC(F)(F)c1nc(-c2cccnc2)ncc1-c1nnnn1-c1ccccc1 | 16µM | - | ? | - | - | -
SMILES | TDP1 cell noCPT | IL-1B inflam inh | DT40 TDP1 CPT | HepG2 tox | TGFb inhibitor | TDP1 block
COC(C/C=C/C(=O)COCc1ccccc1)OC | ? | -87 | 15µM | - | ? | -
CCCCCCOC(=O)C(C#N)c1nc2ccccc2nc1N1CCN(C)CC1 (stereo not drawn) | ? | - | ? | - | ? | -
COc1ccc(-c2nc3ccc(N4CCN(C)CC4)cc3c(=O)[nH]2)cc1 | ? | - | - | - | - | -
CCC(C)NC(=O)CCc1c(C)nc2c(c(C)nn2-c2ccc(C)cc2)c1C (stereo not drawn) | 7.3µM | . | 15µM | - | . | -
CN(C)C(=O)c1ccc(N=Nc2c(O)c3ccccc3[nH]c2=O)cc1 | 21µM | - | 21µM | 11µM | - | .
COc1ccccc1N1CCN(CCCNC(=O)Cn2ncc3c([nH]c4ccccc43)c2=O)CC1 | 21µM | - | ? | - | - | -
Cc1ccc(C)c(N2CCN(CCCNC(=O)Cn3ncc4c([nH]c5ccccc54)c3=O)CC2)c1 | 21µM | . | 15µM | - | - | -
C=CCNC(=O)/C(C#N)=C/c1ccc2c(c1)OCCO2 | - | - | - | - | - | -
COc1ccc(NC(=O)N2CCN(C(=O)c3ccco3)CC2)c(OC)c1 | - | - | - | - | - | -
COC(=O)CNc1c(-c2ccccn2)nc2ccc(Br)cn12 | - | - | - | - | - | -
CCOC(=O)c1c(-c2ccccc2)csc1NC(=O)c1nn(CC)cc1Br | ? | -67 | ? | - | - | -
Cc1cccc(-c2noc(CN(C(=O)c3ccc4c(c3)OCO4)C(C)C)n2)c1 | ? | - | 18µM | - | - | -
CCCS(=O)(=O)c1ncc(Cl)c(C(=O)Nc2c(C(=O)c3ccccc3)oc3ccccc23)n1 | ? | . | - | - | - | -
CCCCn1nnnc1C(c1cc2ccccc2o1)N1CCN(C/C=C/c2ccccc2)CC1 (stereo not drawn) | 16µM | - | 21µM | - | ? | .
CC1=C([N+](=O)[O-])C(c2ccc(Cl)cc2)NC(=O)N1C (stereo not drawn) | 5.8µM | - | 6.5µM | - | - | .
O=C(Nc1ccc(-c2nc3c(ccc4ccccc43)o2)cc1)c1ccco1 | 18µM | - | ? | - | - | -
CC(C)Nc1ncnc2ccc(Br)cc12 | 4.1µM | - | 4.1µM | - | - | -
O=C(CNc1cc(S(=O)(=O)N2CCOCC2)ccc1NCC1CCCO1)Nc1ccc(C(F)(F)F)cc1 (stereo not drawn) | ? | -62 | ? | - | - | .
CCOc1ccc(-c2cc(C(=O)NCc3ccc(OC)cc3)c3c(-c4ccc(F)cc4)[nH]nc3n2)cc1 | - | . | - | - | - | -
Cc1csc(NC(=S)NC(=O)c2ccccc2)n1 | 18.4µM | - | ? | - | ? | -
O=C(CC(=O)N/N=C/c1c(Cl)cccc1Cl)NCc1cccnc1 | - | - | - | - | - | -
COc1ccc(F)cc1-c1cc(C(=O)NCc2ccc(F)cc2)[nH]n1 | - | - | ? | - | - | .
COC(=O)[C@]12CCCCC=C1N(Cc1ccco1)C(=O)[C@H](CC(=O)NCc1cccc(C(F)(F)F)c1)C2 | ? | - | ? | . | . | .
N=C1C(c2nc(-c3ccc(F)cc3)cs2)=C(O)CN1Cc1ccc(Cl)cc1 | - | - | - | - | - | -

Source: PubChem BioAssay
